Sampled rows, rich in hits. Any-hit rate of the full collection: about 14%.
HCMV antiviral = blocks human cytomegalovirus replication; HFF cells, HCMV-luciferase reporter, 72 h; hits give low values; activity change, negative = inhibition, % at 57.5 µM; 4.5% of 410,000 active; in the data active means activity change below about -60%; inconclusive means no clear call, values can overlap the other calls; inactive means above about -39%
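Two-dose cell screen: HFF monolayers treated with compounds and infected with luciferase-expressing HCMV at 1 PFU/cell, 72 h at 37C, then lysed for luciferase measurement.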
Pf growth 96h = inhibits malaria parasite growth, 96 h. P. falciparum luciferase reporter growth, 96 h. Potency, µM (doses to about 28.7 µM), hits mostly inhibitors. 6.9% of 320,000 active
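Two-generation exposure (96 h) targets delayed-death phenotype. Reporter parasites carrying integrated firefly luciferase, in red cells at 2% hematocrit and 0.05% parasitemia final, kept at 37 C, 5% CO2; luminescence loss indicates inhibition.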
Pf growth 48h = P. falciparum growth inhibition at 48 hours (one generation); P. falciparum luciferase growth in erythrocytes, 48 h; Potency, µM (titrated, usually from 28.7 µM), most hits filed as inhibitors; 5.9% of 310,000 active
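Compounds are pin-transferred into medium, infected erythrocytes (2% hematocrit, 0.1% parasitemia final) are added, and plates sit one parasite generation at 37 C in 5% CO2. Detection reagent is then added and luminescence measured.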
Lassa entry inh = inhibitors of Lassa virus binding or cell entry; AID 540256; Lassa virus pseudotype entry inhibition, cell reporter; 1.2% of 300,000 active; Potency, µM (series often up to 37.9 µM), usual class: inhibitors; calls by dose curve; tested in HEK293 cells; further: nearly all actives have a fitted effect of over 50% in size
HCV inh = inhibitors of hepatitis C virus infection. Potency, µM (series often up to 41.8 µM), most hits filed as inhibitors. Huh7.5.1 HCVcc-Cre infection, luciferase reporter, 44 h. AID 651820. 3.4% of 340,000 active
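Cells seeded at 1,000/well and cultured 4 h, then compounds added followed by HCVcc-Cre virus (~0.5 moi). After 44 h further culture, luciferase substrate was added, plates held 15 min at room temperature, and luminescence read for 15 sec.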
Marburg entry inh = blocks Marburg virus binding to or entry into cells; Marburg virus pseudotyped entry inhibition, cell reporter; Potency, µM (doses to about 37.8 µM), actives largely listed as inhibitors; 1.8% of 300,000 active; calls by dose curve; tested in HEK293 cells
Numbers stand for hits; . = inactive; ? = inconclusive; / = no result shown; + = active, no number; [ ] = remark or other dose. Unless noted, the call rests on the fitted dose curve; in most records, active means well fitted inhibition curve with a large enough effect; inconclusive means small, poorly fitted or top-dose-only effect, or another doubt; inactive means no such curve, though single readings can be large or run the other way.

SMILES | HCMV antiviral | Pf growth 96h | Pf growth 48h | Lassa entry inh | HCV inh | Marburg entry inh
O=C(CCCC1=NS(=O)(=O)c2ccccc2N1)N1CCN(c2ccc(Cl)cc2)CC1 | . | ? | . | . | .[8.37 µM] | .
Brc1ccc2nc(C3CCCCC3)c(Cc3ccccc3)n2c1 | . | / | / | / | / | /
Cc1ccc(C)c(N2CCN(CCCNC(=O)c3cnn(-c4ccccc4Cl)c3C3CCN(C(=O)OC(C)(C)C)CC3)CC2)c1 | -105 | / | / | ? | / | /
CC(OC(=O)Cn1[nH]c(=O)c2ccccc2c1=O)C(=O)NC1(C#N)CCCCC1 (stereo not drawn) | . | ? | 10.4µM | . | . | .
CCOC(=O)C1CCCN(c2c(Nc3ccc(C)c(C)c3)c(=O)c2=O)C1 (stereo not drawn) | . | . | 8.3µM | / | . | /
COc1ccc(NC(=O)c2cc(C3CCCCN3S(=O)(=O)c3cn(C)cn3)on2)c(C)c1 (stereo not drawn) | . | / | / | / | / | /
CCN(CC)c1cc(C)nc2nc(-c3ccc(C)cc3)nn12 | . | / | / | . | / | .
CN(C)S(=O)(=O)N1CCc2ccc(NC(=O)c3ccccc3Cl)cc2C1 | . | 5.9µM | . | . | ? | .
COc1ccc(-n2cc(C(=O)c3cc(Cl)ccc3O)cc(C#N)c2=O)cc1 | . | 7.4µM | ? | . | . | .
CC(=O)NC12CC3CC(C1)CC(C(=O)Nc1nc4ccc(F)cc4s1)(C3)C2 | . | . | . | ? | ? | .
CCc1ccc2occ(CC(=O)Nc3sc4c(c3C(=O)NCCOC)CCCC4)c2c1 | . | / | / | ? | / | ?
CCCn1c(=O)c2sccc2n2c(CCCC(=O)NCc3ccco3)nnc12 | . | 15µM | ? | . | . | .
O=C(OCC(=O)N1CCCc2ccccc21)c1cnc(Cl)c(Cl)c1 | . | . | . | / | 5µM | .
Cc1ccc(CNC(=O)CCCn2c(=O)c3ccccc3n(Cc3ccc(Cl)cc3)c2=O)cc1 | . | / | / | . | / | .
Oc1ccccc1CNCCCNCc1ccccc1O | . | . | 8.3µM | ? | 2.8µM | ?
COc1ccc(CNC(=O)CCc2nc3cccnc3n2Cc2ccccc2)cc1 | . | / | / | . | / | .
COc1ccc(-c2cc(-c3ccc(OC)cc3)nc(-c3ccc4c(c3)NC(=O)CO4)c2)cc1 | . | / | ? | . | . | .
O=[N+]([O-])c1ccc(N2CCN(C(=S)NCc3ccc(Cl)cc3)CC2)cc1 | -90.2 | . | ? | / | 11.2µM | /
C=CCN(c1ccccc1OC)S(=O)(=O)c1cccc(C(=O)OCC(=O)c2c[nH]c3ccccc23)c1 | . | 4.7µM | ? | 9.2µM | ? | ?
CC(C)c1nnc(NC(=O)c2nc(SCc3ccc(F)cc3)ncc2Cl)s1 | . | / | / | . | / | .
Cc1ccc(C(=O)NNC(=O)c2cc(OCC(F)(F)F)ccc2OCC(F)(F)F)cc1 | . | . | . | . | ? | .
CCn1nc(C(=O)N2CCN(Cc3nc4ccccc4s3)CC2)c2ccccc2c1=O | . | . | . | / | ? | /
CCC(=O)NC(Nc1sc2c(c1C(=O)OC)CCN(C)C2)(C(F)(F)F)C(F)(F)F | -101 | ? | ? | . | . | .
CCOc1ccc(C(=O)NC2CCCCCCC2)cc1 | . | / | / | ? | . | ?
COC(=O)CC1C(=O)NCCN1C(=S)Nc1cccc(C)c1 (stereo not drawn) | . | . | . | . | . | .
SMILES | HCMV antiviral | Pf growth 96h | Pf growth 48h | Lassa entry inh | HCV inh | Marburg entry inh
O[C@H]1CN(CC2CCCCC2)[C@@H](c2ccccc2)C[C@@H]1n1cc(C2CC2)nn1 | . | / | / | / | / | /
CCOc1ccc(-n2c(=O)c3sccc3n(CC(=O)Nc3cccc(OC)c3)c2=O)cc1 | + | . | . | / | . | /
COc1ccccc1CN(Cc1cccnc1)S(=O)(=O)c1ccc(-n2cnnn2)c(OC)c1 | . | 8.28µM | ? | . | . | .
Cc1cc(NC(=O)C2CCCCC2)n(-c2nc3ccccc3[nH]2)n1 | . | / | 9.28µM | ? | 4.47µM | .
Cc1cccc(NC(=O)Cn2nnc3sc4c(c3c2=O)CC(C)(C)OC4)c1 | . | . | . | ? | ? | .
COC(=O)c1sc2cccc(F)c2c1S(=O)(=O)Nc1ccc(N(C)C)cc1 | . | / | / | . | / | /
O=C(O)c1ccc(NC(=O)c2ccccc2NC(=O)c2ccccc2Br)cc1 | . | ? | . | . | . | .
CC(C)C[C@H](NC(=O)c1nc[nH]c1C(=O)NCC(=O)OC(C)(C)C)C(=O)OCc1ccccc1 | . | . | ? | / | .[8.37 µM] | /
Cc1ccc(C(=O)COC(=O)c2cccs2)cc1 | . | . | . | . | . | ?
CCOC(=O)C1=C(O)CCn2c1nc1ccccc12 | -107.4 | . | . | . | . | .
CCCc1nc(N2CCCC2)c(C#N)c2c1CCCC2 | . | ? | . | . | ? | .

Compound activity (PubChem BioAssay)
